Results on 92 compounds are retold here after PubChem BioAssay AID602163 (The Scripps Research Institute Molecular Screening Center, 2012).

Out of some 360,000 compounds screened, about 1,100 (0.31%) were called active. Cut-off read from the data, not from the text of the source: active = activation above about 7.5%; inactive = the rest. This excerpt belongs to a sample that is enriched for actives.

For this assay, the system named is Methionine sulfoxide reductase A (Bos taurus). As to the kind of experiment: bovine MsrA enzyme activators, primary screen, biochemical, absorbance, HTS (AID 602163).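 Note: 0% = vehicle and 100% = reference activator.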 The settings on record: purified bovine MsrA, absorbance read-out; at 10.6 µM; hits give high values.
Consider `O=C(N[C@@H](Cc1c[nH]c2ccccc12)C(=O)O)OCC1c2ccccc2-c2ccccc21`, for which the activation was 0.63% (inactive). On to `CC(=O)NC(Cc1c[nH]c2ccccc12)C(=O)O` (configuration not stated), for which the activation is 9.9% (active). Then `CC(=O)NC(Cc1c[nH]c2ccccc12)C(=O)NCCc1ccccc1` (configuration not stated), with -3.82% (inactive); and `NS(=O)(=O)c1cccc(NC(=O)CC23CC4CC(CC(Br)(C4)C2)C3)c1`, with -2.66% (inactive).

With `C#CCO[C@@H]1C[C@H](n2cnc3c(=O)[nH]c(NC(=O)C(C)C)nc32)O[C@@H]1CO`, the activation is -0.46% (inactive). Then `C/C(=N\NC(=O)c1ccc(C)cc1)C1C(=O)c2ccccc2C1=O`, with -5.75% (inactive); and `COc1cc(NC(=O)c2ccccc2)c(OC)cc1NC(=O)Cc1ccccc1`, with 0.53% (inactive); and `O=C(NC1=CC(=O)c2ccccc2C1=O)c1ccccc1`, with 18.2% (active).

Take `O=C(CSCc1c(Cl)cccc1Cl)NN1C(=O)c2ccccc2C1=O`: the activation was -2.13% (inactive).

For the compound `O=C(COC(=O)Cc1ccc(Br)cc1)Nc1ccc(N2CCOCC2)cc1`, the activation is -1.14% (inactive). For `Cn1c(SCC(=O)N2CCCC2)nnc1-c1cccs1` the value was -0.73% (inactive); for `O=C(CSc1ncccn1)N1CCCC1`, -3.29% (inactive); for `O=C(CSc1n[nH]c(-c2cccs2)n1)N1CCCCC1`, 8.31% (active). In the case of `CCCCn1c(N)c(N(CC(C)C)C(=O)CSc2ccc([N+](=O)[O-])cc2)c(=O)[nH]c1=O`, the activation is -3.75% (inactive). Then `COc1ccc([C@H]2CC(=O)C=C(/C=C/c3ccccc3)C2)cc1`, with 8.06% (active). For `COc1ccc([C@H]2CC(=O)C=C(/C=C/c3ccc(Cl)cc3)C2)cc1` the value was -1.21% (inactive); for `COc1ccc([C@H]2CC(=O)C=C(c3ccc(C)cc3)C2)cc1`, -3.05% (inactive). Then `O=C(Nc1cccn(Cc2c(Cl)cccc2Cl)c1=O)c1ccc(Cl)cc1`, with 2.68% (inactive). For the compound `CC(Sc1nnc(CNC(=O)c2ccccc2F)n1C)C(=O)Nc1nccs1` (configuration not stated), the activation was 0.09% (inactive). For `O=C(O)c1ccccc1-c1ccccc1C(=O)Nc1nccs1` the value was -2.03% (inactive). For `O=C(O)c1ccccc1-c1ccccc1C(=O)Nc1cccc2ccccc12` the value was 11.4% (active); for `O=C(O)c1ccccc1NC(=O)c1ccccc1-c1ccccc1C(=O)O`, 7.87% (active); for `O=C(Nc1ccccc1F)c1ccccc1-c1ccccc1`, -1.97% (inactive). `O=C(O)c1ccccc1-c1ccccc1C(=O)Nc1ccccc1Br`: the activation was -10.3% (inactive). As to `O=C(O)c1ccccc1-c1ccccc1C(=O)NCCc1ccccc1`, the activation was -13.5% (inactive). Take `N#Cc1ccc(OCCN2C(=O)NC3(CCSC3)C2=O)cc1` (configuration not stated): the activation was -0.26% (inactive). For `Cc1cccc(NC(=O)CSc2nnc(CCCCCNC(=O)OC(C)(C)C)o2)c1C` the value was -0.45% (inactive); for `CCOC(=O)C1CCN(C(=O)C2CCN(S(=O)(=O)c3c(C)noc3C)CC2)CC1`, -0.14% (inactive). Then `COCc1cccc(-c2csc(C(O)c3ccc(F)cc3)n2)c1` (configuration not stated), with -2.06% (inactive); and `COc1cccc(CNCCc2c[nH]c3ccccc23)c1OCc1ccccc1F`, with 7.97% (active); and `Cc1ccc(NC(=O)c2cc([N+](=O)[O-])ccc2Cl)c(O)c1`, with -10% (inactive).

As for `CCCN(CC(=O)Nc1ccccc1C)C(=O)c1cc(=O)[nH]c2ccccc12`, the activation was -8.69% (inactive). Then `COc1ccccc1-n1c(C)nc2cc(C(=O)NCc3ccc4c(c3)OCO4)ccc21`, with -1.98% (inactive); and `O=C(Nc1ccc2c(c1)C(=O)OC2)Nc1cccc2ccccc12`, with -5.72% (inactive). For `CC(C)NC(=S)NN=C1CCCCCCCCCCC1` the value was -2.24% (inactive); for `Cc1noc(NS(=O)(=O)c2ccc(NC(=O)C34CCC(CC3)C4)cc2)c1C`, 7.83% (active). On to `CCN(CC)S(=O)(=O)c1ccc(OC(C)C)c(N)c1`, for which the activation is -3.46% (inactive).

For `COc1cc(NC(=O)COC(=O)c2cnc(C)cn2)c(C)cc1[N+](=O)[O-]`, the activation was -4.41% (inactive). Then `Cn1nnnc1SCC(=O)N1CCN(C(c2ccccc2)c2ccccc2)CC1`, with -4.74% (inactive).

For the compound `CC1=NNC(=O)C1CCC(=O)N/N=C\c1ccc(Cl)c(Cl)c1` (configuration not stated), the activation was -2.03% (inactive). For `COc1ccc([C@H]2N[C@]3(CCCN(CC4CCCCC4)C3=O)[C@H]3C(=O)N(C)C(=O)[C@@H]23)cc1` the value was -4.49% (inactive). Take `COc1ccc(OC)c(NC(=O)COC(=O)Cc2ccsc2)c1`: the activation was -3.82% (inactive). As for `CC(C)COC(=O)n1c(=O)oc2ccc(S(=O)(=O)N3CCCCC3)cc21`, the activation is -0.43% (inactive). Then `O=C(O)CC(CC(=O)N1CCOCC1)c1ccccc1` (configuration not stated), with -2.3% (inactive); and `Nc1c(NCCc2ccccc2)c2ccccc2oc1=O`, with -3.29% (inactive); and `COc1cc(F)c(C2=CC(=O)CC(C)(C)C2)cc1F`, with -3.81% (inactive).

With `CCc1ccc(NC(=O)CSc2nnc(-c3cnccn3)n2Cc2ccco2)cc1`, the activation is 10.3% (active). For `O=c1[nH]snc1-c1c(Cl)cccc1Cl` the value was -0.32% (inactive); for `COc1ccccc1CNC(=O)c1cc(-c2cc(F)ccc2OC)n[nH]1`, 1.13% (inactive).

With `CCOc1ccccc1NC(=O)C1CCCN(C(=O)Nc2ccccc2)C1` (configuration not stated), the activation is -2.87% (inactive). With `CC(=O)C1=C(O)C(=O)N(c2ccc(Br)cc2)C1c1ccc([N+](=O)[O-])cc1` (configuration not stated), the activation is -4.41% (inactive).

For the compound `COc1ccc(NC(=O)COC(=O)CNC(=O)C2CCCCC2)cc1`, the activation was -4.73% (inactive). Then `CC1=NNC(=O)C1CCC(=O)N/N=C\c1cccc(Cl)c1` (configuration not stated), with -5.62% (inactive); and `COc1ccc(CN(C)C(=O)Cc2c[nH]c3ccccc23)c(OC)c1OC`, with -0.09% (inactive); and `COC(=O)C1(O)CC(C(C)C)=NN1C(=O)c1ccc(Cl)cc1` (configuration not stated), with -2.59% (inactive). For `CC(=O)N(O)CCCCCNC(=O)CCC(=O)N(O)CCCCCNC(=O)CCC(=O)N(O)CCCCCNC(=O)CCC(=O)O` the value was 8.82% (active).

Turning to `O=C1CCC(C(=O)N2CCC(O)(c3ccccc3)CC2)CN1CCc1ccccc1` (configuration not stated), the activation is -3.3% (inactive). As to `CCN(CC(=O)Nc1ccccc1OC)C(=O)CC1CC2CCC1C2` (configuration not stated), the activation was 7.82% (active). For `CN(C)S(=O)(=O)c1ccc(NC(=O)COC(=O)c2n[nH]c3ccccc23)cc1`, the activation is 14.2% (active). Then `O=C(c1ccco1)N1CCN(CCOc2ccccc2)CC1`, with -3.77% (inactive). For `CCCCNC(=O)OC(C)CNC(=O)OC` (configuration not stated) the value was 8.8% (active); for `COc1ccc(C(CNC(=O)c2cc3c(s2)CCCC3)N2CCOCC2)cc1` (configuration not stated), 9.37% (active); for `CCn1c(=S)[nH]c2sc3c(c2c1=O)CCCCC3`, 1.11% (inactive). Turning to `Fc1ccccc1COc1ccccc1CNCc1ccncc1`, the activation was -0.5% (inactive). For `CCC(C)CCN1CCN=C1N(C)C` (configuration not stated) the value was -6.93% (inactive). Then `COc1ccc(C2C(C(C)=O)=C(O)C(=O)N2c2nccs2)cc1` (configuration not stated), with -4.03% (inactive); and `O=C(NC1CCc2ccccc21)C12CN(Cc3ccccc3)CC1C(c1cccc([N+](=O)[O-])c1)=NO2` (configuration not stated), with -4.81% (inactive); and `CC1=NNC(=O)C1CCC(=O)N/N=C(\C)c1ccc(Cl)cc1` (configuration not stated), with 19.6% (active). Take `O=C(c1ccco1)N1CCN(Cc2cccc(C(F)(F)F)c2)CC1`: the activation was 7.76% (active). With `COc1ccc(C(CNC(=O)CSc2ccccc2)N2CCOCC2)cc1` (configuration not stated), the activation was -2.38% (inactive). Then `Cc1ccc(S(=O)(=O)N2CCC(C(=O)N3CCCCCCC3)CC2)cc1`, with -4.45% (inactive). For `CCC(C)N1C(=O)S/C(=C/c2ccc(Sc3nc4ccccc4[nH]3)o2)C1=O` (configuration not stated) the value was -7.08% (inactive); for `O=C(COC(=O)c1n[nH]c2ccccc12)Nc1ccccc1Br`, -2.21% (inactive); for `O=C(CC1(O)C(=O)N(CN2CCOCC2)c2ccccc21)c1ccccc1` (configuration not stated), -7.26% (inactive). Then `Cc1ccc(C)c(NC(=O)CSc2nnc(Cc3cccn3C)n2-c2ccc(F)cc2)c1`, with 9.61% (active); and `CCOC(=O)c1cc(-c2sc(NC(=O)c3ccccc3)nc2C)n(CCO)n1`, with -3.15% (inactive); and `Cc1ccccc1NC(=O)c1nn(-c2ccc(F)c(F)c2)ccc1=O`, with 0.66% (inactive).

Consider `Nc1[nH]c(=S)nc2nc(-c3ccccc3)c(-c3ccccc3)nc12`, for which the activation is 4.05% (inactive). Then `COc1ccccc1CNC(=O)C1CCN(S(=O)(=O)c2ccc3c(c2)OCCO3)CC1`, with -2.2% (inactive). Then `C/C(Cc1ccccc1)=N\NC(=O)CNC(=O)c1ccc2c(c1)OCCO2`, with -1.01% (inactive); and `O=C(CCN1CCN(c2ccccc2)CC1)NNC(=S)Nc1ccccc1`, with 12.7% (active). Then `CCCNCc1cc(OCC)c(OCC(=O)Nc2ccccc2)cc1Br`, with -1.95% (inactive).

Turning to `CC(C)Cn1cnc2c(SCc3ccc(Cl)cc3)nc(N)nc21`, the activation is -1.84% (inactive). Then `CC(=O)Nc1ccc(NC(=O)C2CCCN(S(=O)(=O)c3ccc(Cl)cc3)C2)cc1` (configuration not stated), with -1.47% (inactive); and `CC(C)C[C@H]1CNC(=O)C(=O)N1C[C@@H]1CCCN1C[C@H](Cc1ccccc1)N1C[C@H](CC(C)C)N(CC2CCCCCC2)C(=O)C1=O`, with -1.34% (inactive).

For `O=C(CN1C(=O)NC2(CCCC2)C1=O)OCCOc1ccc(F)cc1`, the activation was -0.72% (inactive). For `CC1=NN(C(=O)Cc2ccc(C)cc2)C(O)(c2cccnc2)C1` (configuration not stated) the value was 0.86% (inactive). For the compound `CCOc1ccccc1OCCCNCc1ccccc1`, the activation is 8.23% (active). Then `O=C(CN1CCN(c2ccc(O)cc2)CC1)Nc1ccc(-c2ccccc2)cc1`, with -3.19% (inactive). Then `O=C(Cc1ccc(NC(=O)C2CCCN(C(=O)C3CCCCC3)C2)cc1)Nc1cccc(C(=O)N2CCCCC2)c1` (configuration not stated), with 8.7% (active); and `COc1ccccc1NC(=O)CCN1CCN(c2ccc(Cl)cc2)CC1`, with -3.09% (inactive); and `COc1ccc(S(=O)(=O)NC(=O)C2(C)CCN2C(=O)COc2ccc(Cl)cc2)cc1` (configuration not stated), with -2.84% (inactive).
